Results published in ChEMBL document CHEMBL3988442, “University of Dundee, Small-Polar-MMV Screening Library” (2021).
Out of some 48,000 compounds screened, about 13,000 (27%) showed an effect of 50% or more. The list shows a part of the results.

These molecules were tested on Wolbachia pipientis (assay: Anti-Wolbachia Cell-Based Screen). Conditions: 5 µM.
Assay type: functional
Set-up: scale not given: in the data most compounds retested in dose-response had high values

SMILES	Percent Effect [%]
Cc1nc(C)n(CC2CCCN2Cc2cscn2)n1 (centres undefined)	-0.8371
O=C(c1cnccn1)N1CC[C@H]2[C@@H]1CCC(=O)N2c1cccnc1	-6.797
Cc1ccc(-c2nc(CCNC(=O)CCN3CCOC3=O)co2)cc1	4.701
CC(C)c1nc(CN2CCCC2CN2CCCC2)cs1 (centres undefined)	11.4
CC[C@@H]1N(Cc2ccc(OC)cc2)CCC[C@]12CCC(=O)N2CCOC.O=C(O)C(F)(F)F	91.26
COc1cccc(N2CCN(CC(O)c3cc(C)sc3C)CC2)c1 (centres undefined)	-7.346
CCN(Cc1ccoc1)C(=O)NC1CCN(CC2CC2)C1 (centres undefined)	-6.123
CC(C)N(C)Cc1noc2c1CN(C(=O)c1cnccn1)CC2	-8.266
O=C(NCC(F)(F)F)c1nnn(-c2ccccc2)c1C(F)(F)F	-4.958
COCc1nnc(C(=O)N(C)Cc2ccc(OC)cc2)o1	-21.92
CC(C)C(=O)N1CCCC([C@@H]2C[C@H](C(F)F)n3ncnc3N2)C1 (some centres undefined)	140.3
O=C(CN1CCc2ccccc2C1)NCc1ccco1	-0.1453
Cc1cn2c(=O)c(-c3ccnc(N(C)C4CCCCC4)n3)cnc2s1	84.88
CCn1nc(C)cc1S(=O)(=O)N1CCC2(CCCN(C(C)C)C2=O)C1 (centres undefined)	-24.78
Cc1cc(Br)oc1C(=O)N1CCCN(CC(N)=O)CC1	-7.615
NC(=O)CCn1ccc(NC(=O)c2ccc(Br)o2)n1	-16.68
COCCNC(=O)NC(c1ccccc1)c1ccccc1OC (centres undefined)	3.321
COc1cccc(CC(=O)N2CC[C@@H]3NC(=O)CC[C@@H]32)c1	-6.606
Cc1nc(CN2CCN(C(=O)c3ccn(C)c(=O)c3)CC2)cs1	11.68
O=C1CNc2ncnc(Nc3cnn(Cc4ccccc4F)c3)c2N1	112.6
Cc1nc(C)c(CCNC(=O)NC2CC(=O)N(C(C)(C)C)C2)s1 (centres undefined)	-0.9476
O=C(NCCNc1ncccn1)C1CCCC1	120
CCOCCCNC(=O)c1cccn1Cc1cccnc1	-15.39

SMILES	Percent Effect [%]
Cn1ccc(C(=O)N(CC(F)(F)F)c2cccc(Cl)c2)cc1=O	-11.93
CC(O)CN1CCN(C(=O)c2ccc(CN(C)C)cc2)CC1 (centres undefined)	105.8
O=C(CN1CCCC(c2ncc[nH]2)C1)NCCCN1CCCCCC1=O (centres undefined)	11.49
Cc1cc(N2CCC(O)(CN(C)C(=O)CCN)CC2)c2cnccc2n1	69.28
CCN(Cc1nc(C(C)C)no1)Cc1cccs1	12.81
COC(=O)CN(Cc1ccccc1C)C(=O)CCNC(=O)C(C)(C)C	10.54
CC(C)NC(=O)N1CCOC2(CCCN(c3cccc(C#N)c3)C2)C1 (centres undefined)	-9.45
CCCC(=O)N(CCCN1CCOCC1)c1nc2c(F)cccc2s1.Cl	33.03
CC(c1ncc(-c2ccccc2)o1)N1CCN(C(=O)N(C)C)CC1 (centres undefined)	106.8
CCCn1cnnc1CN(C)C(=O)C1CCCN(C2CCN(C)CC2)C1 (centres undefined)	120.4
CC(C)[C@@H]1CN(S(=O)(=O)c2cccc(C(=O)O)c2)C[C@H]1N(C)C	0.7097
CN(CC1(C)COC1)C(=O)c1cc(-c2ccnn2C)nc2ccccc12	116.9
O=c1c(CN2CCCCCC2)coc(O)c1CN1CCCCCC1	87.67
CCOCCCNC(=O)N(C)Cc1ccc(SC)c(OC)c1	10.44
CCc1nc(CN2CCCN(C(=O)C3CCOCC3)CC2)cs1	-0.509
COc1cc(CN(C)C(=O)NCCC2CCCO2)ccc1SC (centres undefined)	-4.598
CCCNC(=O)CCC(=O)n1nc(C)c2ccccc21	168.2
Cc1nccn1CCN(C)c1cc(C(C)C)nc2ccnn12	-21.61
COC(=O)CCC(=O)N1CCc2nc(C(=O)N3CCOCC3)sc2CC1	-7.844
CCCNC(=O)C1(Cc2cc(-c3ccccc3)no2)CCN(C(C)=O)C1 (centres undefined)	76.91
Cc1cccc(-n2nc(CC(C)C)nc2CCC(=O)N(C)C)c1	1.155
N#CCCCS(=O)(=O)NC(=O)c1ccccc1F	-12.54
Cc1nnc(N2CCO[C@H]3[C@@H](OCc4ccccn4)CC[C@@H]32)s1.O=C(O)C(F)(F)F.O=C(O)C(F)(F)F	0.4576

SMILES	Percent Effect [%]
CNS(=O)(=O)CC(=O)N(C1CC1)C1Cc2ccccc2C1	0.4054
O=C(O)C(F)(F)F.O=C(c1ccoc1)N1CCCC2(CCC(=O)N2Cc2cccnc2)C1 (centres undefined)	-3.168
Cn1ccnc1CN1C(=O)CO[C@H]2CN(Cc3ccc(F)c(F)c3)C[C@H]21	5.068
COc1cccc(-c2cc(C3CCCNC3)ccn2)c1 (centres undefined)	179.8
COc1ccc(F)cc1-c1nc2c([nH]1)c(C1CC1)nn2C	5.431
COc1ccc(CNc2ncc(-c3cc(C)no3)c(C(C)C)n2)cc1	97.64
CN1CCN(CCCNC(=O)C2CCCCC2)CC1	-13.83
Cc1nc(CN2CCC3(CCCN(Cc4ccncc4)C3)C2=O)cs1.O=C(O)C(F)(F)F.O=C(O)C(F)(F)F.O=C(O)C(F)(F)F (centres undefined)	97.27
c1nc(CCNc2nc(C3CC3)nc3c2CCNCC3)c[nH]1	9.275
CC1=C(c2ccc(F)cc2)S(=O)(=O)N=C1N1CCc2ccccc21	117.2
CN(CC1(O)CCN(c2ccnc3ccncc23)CC1)C(=O)CCN	110.4
O=C(C[C@H]1[C@H]2CN(Cc3ccc(F)cc3)C[C@@H]12)N1CCCC1.O=C(O)C(F)(F)F	-45.89
CN(C)Cc1cc(CC2(NCc3ccc(C#N)cc3)COC2)no1	1.695
CN1[C@H](CN2CCCC2)C[C@@H]2CN(C(=O)c3cnccn3)CC[C@@H]21	120.7
CS(=O)(=O)NCC1CCCN(c2ccc(C(F)(F)F)cn2)C1 (centres undefined)	7.899
Cc1cnn(CCNCc2csc(-c3ccc4c(c3)OCO4)n2)c1	-11.61
Cc1cccc(CNC(=O)CC2CCN(Cc3ccccn3)CC2)n1	99.8
CN1CCN(CCCNS(=O)(=O)Cc2ccccc2F)CC1	-19.52
COc1cc(C(=O)NCCc2ccccc2OC)on1	0.865
Cc1csc2c(C3CCCN(C(=O)CCCn4cncn4)C3)nc(C)n12 (centres undefined)	105.3
CO[C@H]1CN(Cc2cc(Cn3cncn3)c(C)cc2C)CC[C@H]1N	13.4
CC1CN(c2ncnc3ccccc23)CCO1 (centres undefined)	-1.794
O=C(Nc1ccccc1)[C@H]1O[C@H](CCN2CCNCC2)CC[C@@H]1O	1.571
